These results are taken from PubChem BioAssay AID1942 (Johns Hopkins Ion Channel Center, 2009).

In all, about 2,400 compounds went through this assay and about 580 (24%) were called active.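 How the source made its calls: active means activity change at or above the mean plus 3 SD of buffer wells without dofetilide, per plate; inactive means the rest.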 These entries were drawn from the full list.

The target in this experiment is Potassium voltage-gated channel subfamily KQT member 2 (Rattus norvegicus) (UniProt O88943). The experiment can be described thus: KCNQ2 potentiation in CHO cells – cell-based, FluxOR thallium flux, counter-screen for hERG block protector project, confirmation (AID 1942).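 Further: normalized value minus buffer-control mean plus three SD of buffer wells.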 To be noted: FluxOR thallium flux fluorescence, at 10 µM, active compounds read high.
Potassium voltage-gated channel subfamily KQT member 2 (Rattus norvegicus), sequence (O88943 whole entry, looked up): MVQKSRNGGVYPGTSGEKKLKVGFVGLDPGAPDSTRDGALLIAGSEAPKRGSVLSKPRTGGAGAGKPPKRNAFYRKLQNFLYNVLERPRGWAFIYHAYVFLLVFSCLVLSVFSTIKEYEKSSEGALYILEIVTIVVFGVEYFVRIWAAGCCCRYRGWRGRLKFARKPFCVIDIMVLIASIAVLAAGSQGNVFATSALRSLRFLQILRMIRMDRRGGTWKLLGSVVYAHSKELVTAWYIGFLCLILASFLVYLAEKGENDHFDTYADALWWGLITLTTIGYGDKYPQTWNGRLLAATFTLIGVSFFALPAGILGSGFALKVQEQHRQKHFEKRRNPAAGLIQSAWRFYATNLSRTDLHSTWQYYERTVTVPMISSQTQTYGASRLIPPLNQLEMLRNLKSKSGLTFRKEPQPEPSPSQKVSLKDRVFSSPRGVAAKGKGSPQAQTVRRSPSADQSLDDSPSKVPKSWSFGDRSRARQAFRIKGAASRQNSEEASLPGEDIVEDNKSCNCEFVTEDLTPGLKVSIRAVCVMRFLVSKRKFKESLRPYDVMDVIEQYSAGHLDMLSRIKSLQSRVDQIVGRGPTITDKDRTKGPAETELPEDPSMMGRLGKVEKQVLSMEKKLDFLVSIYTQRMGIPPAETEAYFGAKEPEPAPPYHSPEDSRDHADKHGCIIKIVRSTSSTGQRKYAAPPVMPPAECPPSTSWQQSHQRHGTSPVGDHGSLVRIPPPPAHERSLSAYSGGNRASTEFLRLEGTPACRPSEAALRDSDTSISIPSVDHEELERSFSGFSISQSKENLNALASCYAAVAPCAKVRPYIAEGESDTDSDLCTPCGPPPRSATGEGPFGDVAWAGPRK
Regarding `Cc1ccc([N+](=O)[O-])c2c1C(N1CC(C)OC(C)C1)C(C)(C)O2` (stereo not drawn), the activity change, less the hit threshold was -14.4% (inactive).

`S=c1[nH]nc(Nc2ccc(Cl)cc2)s1`: the activity change, less the hit threshold was -19.3% (inactive).

On to `CCOC(=O)C1=C(Cc2ccc(C)cc2)C(=O)c2ccccc2C1=O`, for which the activity change, less the hit threshold is -0.5% (inactive). With `O=C(CN1CCCCCCC1)Nc1cccc(Cl)c1Cl` the figure was -20.9% (inactive). Then `S=c1[nH]nc(-c2ccc(Cl)cc2)n1Cc1ccccc1`, with -30.3% (inactive); and `COc1ccc(C(=O)NNC(=O)CSc2nnc(COc3ccccc3)n2C)cc1`, with -15.5% (inactive). On to `CC(C)CC1C(C#N)=C(N)Oc2n[nH]c(-c3cccs3)c21` (stereo not drawn), for which the activity change, less the hit threshold was -12.4% (inactive). For `CC(C)(C)NC(=O)C(=O)NNC(=O)c1cccc(Br)c1`, the activity change, less the hit threshold was 16.4% (active).

Turning to `CC(C)C(=O)Nc1ccc(NC(=O)CCc2ccccc2)cn1`, the activity change, less the hit threshold was -23.2% (inactive). For the compound `c1ccc(-c2csc(Nc3ccc4c(c3)OCCO4)n2)cc1`, the activity change, less the hit threshold was -20.3% (inactive). For the compound `O=C(O)/C=C/c1cn(-c2ccccc2)nc1-c1ccc(-c2ccc([N+](=O)[O-])cc2)o1`, the activity change, less the hit threshold was -18% (inactive). Then `Cc1nnc(NC(=O)CN2CCN(Cc3ccc(F)cc3Cl)CC2)s1`, with -27.8% (inactive); and `S=c1nc(Cc2ccccc2)[nH]c2ccccc12`, with 76.9% (active); and `CCn1c2ccccc2c2cc(NC(=O)COc3ccccc3)ccc21`, with -20.7% (inactive). Regarding `OCCN1CCN(c2ncnc3c2sc2nc(N4CCOCC4)c4c(c23)CCC4)CC1`, the activity change, less the hit threshold was -19.1% (inactive). For the compound `Cc1cc(C(=O)NNC2CC(=O)N(c3ccc4ccccc4c3)C2=O)c(C)o1` (stereo not drawn), the activity change, less the hit threshold was -17.4% (inactive). Consider `O=C(COc1ccccc1)Nc1ccc(S(=O)(=O)Nc2ccccn2)cc1`, for which the activity change, less the hit threshold is -14.4% (inactive).

For the compound `COc1ccc(CC(=O)Nc2ccccc2Oc2ccccc2)cc1`, the activity change, less the hit threshold is -0.3% (inactive). On to `C=CCn1c(=S)[nH]c2sc3c(c2c1=O)CCC3`, for which the activity change, less the hit threshold was 34.8% (active). With `CCC(c1nnc(SCC(=O)NCCc2ccc(Cl)cc2Cl)o1)N(C)C` (stereo not drawn) the figure was -31.5% (inactive); with `CSc1ccccc1NC(=S)NCc1ccc(Cl)cc1`, -17.2% (inactive); with `CC1CC(C)CN(CCCNC(=O)Cc2c(C(=O)O)[nH]c3ccccc23)C1` (stereo not drawn), -14.9% (inactive).

With `C=CCN(c1cccc(C(F)(F)F)c1)S(=O)(=O)c1cccc(C(=O)OCC(=O)Nc2ccccc2)c1`, the activity change, less the hit threshold was -0.5% (inactive). For the compound `CCOC(=O)c1sc(NC(=S)NC(=O)c2ccc(OC)cc2)nc1C`, the activity change, less the hit threshold was -10.9% (inactive). As to `COc1ccc(-c2csc(NC(=S)NC(=O)c3ccc4ccccc4c3)n2)cc1OC`, the activity change, less the hit threshold was -11.9% (inactive). Turning to `O=c1c2ccccc2nc(-c2cccc(Cl)c2)n1O`, the activity change, less the hit threshold is 28.8% (active). With `CN1C(=O)CSc2ccc(NC(=O)N3CCc4ccccc43)cc21` the figure was -21.5% (inactive); with `CCCN(CCC)C(=S)NC(=O)c1ccc(Cl)cc1Cl`, 55% (active); with `O=C1NC(=S)S/C1=C\c1ccc2ccccc2c1`, 53.3% (active). Then `CC(C)C(O)(C#CCN1CCCC1)c1ccccc1` (stereo not drawn), with -11.8% (inactive). With `NNC(=O)CNc1ccccc1Cl` the figure was -15.1% (inactive); with `Oc1ccc(Cl)cc1C1=NNC(c2cccs2)C1` (stereo not drawn), 9.1% (active). Take `O=C(NN=C1c2ccccc2-c2ccccc21)c1ccccc1`: the activity change, less the hit threshold is 0% (inactive). As to `Cc1c(OC(C(=O)O)c2ccccc2)ccc2c(-c3ccccc3)cc(=O)oc12` (stereo not drawn), the activity change, less the hit threshold was -7% (inactive). In the case of `C=CCNC(=O)CC(=O)N/N=C/c1cccs1`, the activity change, less the hit threshold is -10.2% (inactive). For the compound `CCCCn1nnc(NC(=O)Cc2ccc(Cl)cc2)n1`, the activity change, less the hit threshold was -11.7% (inactive). `CCN(Cc1ccc(OC)c(F)c1)C(=O)C1CCCO1` (stereo not drawn): the activity change, less the hit threshold is -7.1% (inactive). Turning to `O=C(NC(=S)NCCC1=CCCCC1)c1ccco1`, the activity change, less the hit threshold was 42.7% (active). Then `COC(=O)c1cc(S(=O)(=O)NCC2CCN(Cc3cc(C)ccc3C)CC2)c[nH]1`, with -11.5% (inactive).

On to `COC(=O)C1CN(C(=O)COc2ccc(C)c(C)c2)c2ccccc2O1` (stereo not drawn), for which the activity change, less the hit threshold is -18.1% (inactive). Then `COc1cccc(C(=O)Nc2cccc(-c3ccc(N4CCOCC4)nn3)c2)c1`, with -17.8% (inactive); and `CC(C)c1ccc(NC(=O)C2CC3CCC2C3)cc1` (stereo not drawn), with 21.5% (active); and `COc1ccccc1NC(=O)C1CCCN1C(=O)Nc1ccc(F)cc1` (stereo not drawn), with -19.8% (inactive).

Take `O=C1CC(c2ccco2)CC2=C1C1c3ccccc3C(=O)N1c1ccccc1N2` (stereo not drawn): the activity change, less the hit threshold is -4.8% (inactive).

Take `O=C(COc1ccc2c3c(c(=O)oc2c1)CCC3)N[C@@H](Cc1ccccc1)C(=O)O`: the activity change, less the hit threshold is 8.1% (active). Then `CC1CCCC(C)N1S(=O)(=O)c1ccc(NC(=O)CCn2cnc3ccccc3c2=O)cc1` (stereo not drawn), with -11.1% (inactive).

Regarding `O=C(Cn1c(=O)c2cccn2c2ccccc21)NCCc1ccc(Cl)cc1`, the activity change, less the hit threshold is -34.9% (inactive). Then `O=C(NC(=S)N1CCN(Cc2ccc3c(c2)OCO3)CC1)c1ccc(Cl)cc1`, with 36.3% (active); and `Cc1cccc(C(=O)CC(=O)c2cc(Cl)ccc2O)c1`, with -14.2% (inactive); and `Cn1cc(/C=C2\SC(=O)NC2=S)c2ccccc21`, with -17.7% (inactive).

As to `CCCN1CCN(CCCNC(=O)Cn2nc(C)n3c(cc4cc(OC)ccc43)c2=O)CC1`, the activity change, less the hit threshold was -25.2% (inactive). With `COc1ccc(NC(=O)C2CCN(S(=O)(=O)c3cn(C)nc3C)CC2)cc1` the figure was -13.2% (inactive); with `Cc1ccc(C(=O)Nc2sc3c(c2C(=O)O)CCCCC3)o1`, -23.9% (inactive); with `Cc1ccccc1NC(=O)C(=O)NNC(=O)COc1ccc2ccccc2c1`, 33.6% (active). For `CC(C)(C)c1cc(C(=O)NNC(=O)c2ccc(Cl)cc2)no1`, the activity change, less the hit threshold is 24% (active). Then `CCC1CCCCN1C(=S)NC(=O)c1cccs1` (stereo not drawn), with -4.1% (inactive); and `CCOc1ccc(CC(C(N)=O)C(N)=O)cc1`, with -21.3% (inactive).

Take `S=C(NCc1ccco1)N1CCN(c2nc(-c3ccccc3)cs2)CC1`: the activity change, less the hit threshold was -24.1% (inactive). With `O=C1CSC(=S)N1/N=C/c1cc(Br)ccc1O` the figure was -6.3% (inactive); with `Cn1nc(C(F)(F)F)c(-c2ccc(Br)cc2)c1NC(=O)c1cccnc1`, -21.4% (inactive). With `O=[N+]([O-])c1ccc(S(=O)(=O)Nc2ccc(S(=O)(=O)N3CCCC3)cc2)cc1` the figure was -23.3% (inactive); with `O=C(Nc1cccnc1)c1ccc(COc2ccccc2Br)o1`, -13.5% (inactive); with `Cc1ccc(Oc2ccc(OCC(=O)NC(CC(C)C)C(=O)O)cc2)cc1` (stereo not drawn), -14.9% (inactive).
